Data reported in the supplement of paper PMC13380429.
Values without a mark were called inactive.

System: Vero E6 infected with SARS-CoV-2
Assay: inhibition of SARS-CoV-2 cytopathic effect; higher = more antiviral protection, active = above 15
Settings: 48 h

Structure (SMILES)	inhibition of SARS-CoV-2 cytopathic effect (1 nM) [%]	inhibition of SARS-CoV-2 cytopathic effect (8.33 nM) [%]	inhibition of SARS-CoV-2 cytopathic effect (100 nM) [%]	inhibition of SARS-CoV-2 cytopathic effect (833.33 nM)	inhibition of SARS-CoV-2 cytopathic effect (10000 nM)
CC[N+](C)(CC)CC(=O)Nc1c(C)cccc1C [N-methyllidocaine-iodide]	1.32	2.44	0.64	1.63%	1.7%
CO/N=C1\C[C@]2(C[C@@H]3C[C@@H](C/C=C(\C)C[C@@H](C)/C=C/C=C4\CO[C@@H]5[C@H](O)C(C)=C[C@@H](C(=O)O3)[C@]45O)O2)O[C@H](/C(C)=C/C(C)C)[C@H]1C [moxidectin]	-5.37	-7.08	-3.57	-4.07%	2.53%
CC(C)(CO)c1cc2cc(NC(=O)C3(c4ccc5c(c4)OC(F)(F)O5)CC3)c(F)cc2n1C[C@@H](O)CO [tezacaftor]	0.35	0.97	-1.35	1.62%	0.29%
COc1cc2nc(N3CCN(C(=O)COc4c(OC)cccc4C(C)C)CC3)nc(N)c2cc1OC	0.49	0.12	3.19	3.59%	1.29%
CCO[C@@H]1OC(=O)C[C@@H]1NC(=O)[C@@H]1CCCN1C(=O)[C@@H](NC(=O)c1ccc(N)c(Cl)c1)C(C)(C)C	-2.56	-1.09	0.58	0.04%	-2.79%
COCCCN1CCC(NC(=O)c2cc(Cl)c(N)c3c2OCC3)CC1 [prucalopride]	0.43	1.93	-0.24	3.32%	1.47%
Cc1cccc2c1CC[C@H](CN1CCC(c3c(Cl)cccc3Cl)CC1)C[C@@H]2O	-2.92	0.72	4.25	1.11%	-8.51%
CC(C)N1Cc2cc(S(C)(=O)=O)ccc2N(CCN2CC=C(c3c[nH]c4cc(F)ccc34)CC2)S1(=O)=O	-0.02	5.05	2.58	1.15%	4%
CC[C@@]1([C@H]2O[C@H]([C@H]3O[C@@](O)(CO)[C@H](C)C[C@@H]3C)C[C@H]2C)CC[C@H]([C@@]2(C)CC[C@]3(C[C@H](O)[C@@H](C)[C@@H]([C@H](C)[C@H](OC)[C@@H](C)C(=O)O)O3)O2)O1	-2.66	-0.7	2.93	27.6% (active)	52.5% (active)
Nc1nc(NC[C@H]2CC[C@H](CNS(=O)(=O)c3cccc4ccccc34)CC2)nc2ccccc12	-0.54	-0.03	0.19	-0.88%	29.5% (active)
Cc1[nH]c(/C=C2\C(=O)Nc3ccccc32)c(C)c1CCC(=O)O [orantinib]	-0.96	2.48	1.61	-0.48%	-0.87%
C[C@H](NC(=O)CNC(=O)c1cccc(Cl)c1)c1ccccc1	-3.1	0.31	-4.2	-1.91%	0.27%
O=C(O)c1cccc(-c2noc(-c3ccccc3F)n2)c1 [ataluren]	-0.23	0.96	0.68	2.99%	2.92%
Cc1c(NC(=O)c2cc3c(s2)CCCC3)cccc1-c1cn(C)c(=O)c(Nc2ccc(C3C(=O)N(C)CCN3C)cc2)n1 (stereo in doubt)	2.73	-3.85	3.38	3.72%	7.34%
CC(=C(CCO)SSCC1CCCO1)N(C=O)Cc1cnc(C)nc1N (stereo in doubt) [fursultiamine]	2.52	0.44	2.45	-1.75%	-2.11%
O=C(CN1C2=NCCN2c2ccccc21)c1ccc(-c2ccccc2)cc1	-0.77	3.75	1.71	-0.84%	14.8%
CN(C)c1ccc(C(=C2C=CC(=[N+](C)C)C=C2)c2ccc(N(C)C)cc2)cc1 [crystal-violet]	-0.43	1.49	0.27	-11.4%	-22.8%
CC(C)c1cccc2c1OC(C(C)C)C(=S)N2CC(=O)O (stereo not given)	-0.74	3.31	1.03	1.02%	-0.31%
CC(=O)N(CC(C)C(=O)O)c1c(I)cc(I)c(N)c1I (stereo not given) [iocetamic-acid]	-1.3	1.93	1.81	0.62%	3.4%

Structure (SMILES)	inhibition of SARS-CoV-2 cytopathic effect (1 nM) [%]	inhibition of SARS-CoV-2 cytopathic effect (8.33 nM) [%]	inhibition of SARS-CoV-2 cytopathic effect (100 nM) [%]	inhibition of SARS-CoV-2 cytopathic effect (833.33 nM)	inhibition of SARS-CoV-2 cytopathic effect (10000 nM)
Cc1ccc(NC(=O)c2ccc(CN3CC[C@H](N(C)C)C3)c(C(F)(F)F)c2)cc1Nc1nccc(-c2cncnc2)n1 [bafetinib]	3.35	-0.19	0.01	-3.15%	-4.8%
N[C@@H](CC(=O)N1CCn2c(nnc2C(F)(F)F)C1)Cc1cc(F)c(F)cc1F [sitagliptin]	-0.24	1.03	2.43	3.7%	1%
CC[N+](CC)(CC)CCC(O)(c1ccccc1)C1CCCCC1 (stereo not given) [tridihexethyl]	-1.22	-1.31	-0.23	-1.37%	-1.87%
CC(C)(C)c1cc(C=C(C#N)C#N)cc(C(C)(C)C)c1O [tyrphostin-A9]	1.9	1.44	4.1	8.55%	6.42%
CC(C)C(N)C(=O)O (stereo in doubt) [L-valine]	0.78	-0.34	0.64	-0.11%	1.66%
S=C(NCc1ccc2c(c1)OCO2)N1CCN(c2ncnc3c2oc2ccccc23)CC1 [amuvatinib]	3.11	-0.46	1.46	2.33%	-1.9%
CCCC[C@H]1C(=O)N(c2ccccc2)N(c2ccc(O)cc2)C1=O [oxyphenbutazone]	0.53	1.14	1.48	3.6%	10.9%
N=C(N)c1ccc(/N=N/Nc2ccc(C(=N)N)cc2)cc1 [diminazene-aceturate]	0.66	-1.51	-3.27	-14%	2.42%
Nc1ncnc2c1c(-c1ccc(Cl)cc1)nn2-c1cccc(-c2cnnn2Cc2cccc(-c3ccccc3)c2)c1	-2.81	-0.01	-1.05	-2.27%	-0.83%
COc1ccc2cc(CCC(C)=O)ccc2c1 [nabumetone]	0.72	0.69	-4.19	-1.8%	-0.03%
O=C(OC(C(F)(F)F)C(F)(F)F)N1CCN(Cc2cccc(Oc3ccccc3)c2)CC1	3.59	4.7	3.33	3.51%	2.77%
OC[C@@H](O)[C@@H](O[C@@H]1O[C@H](CO)[C@H](O)[C@H](O)[C@H]1O)[C@H](O)[C@@H](O)CO	-1.07	0.84	0.06	0.18%	-0.36%
Nc1nc(=O)c2c([nH]1)NCC(CNc1ccc(C(=O)N[C@@H](CCC(=O)O)C(=O)O)cc1)N2C=O (stereo not given in full) [leucovorin]	-3.4	-3.52	-0.89	1.42%	-0.745%
O=C1COc2c(CCNCCN(C(=O)CCNCCc3ccc(Cl)c(Cl)c3)C3CCCCC3)ccc(O)c2N1	-5.28	-4.67	-5.93	-1.32%	-3.71%
O=C(O)c1cc(=O)[nH]c(=O)[nH]1 [orotic-acid]	-2.95	1.49	-1	0.78%	0.21%
CN(C)CCCO[C@@H]1[C@H]2OC(C)(C)O[C@H]2O[C@@H]1[C@H](O)CO [amiprilose]	-4.79	-3.54	-5.54	-4.16%	-1.28%
NC(=O)C(c1ccccc1)(c1ccc(F)cc1)c1ccc(F)cc1 [senicapoc]	-2.77	-1.48	-2.37	0.14%	-0.54%
CC(C)C[C@H](NC(=O)N1CCCCCC1)C(=O)N[C@H](Cc1cn(C)c2ccccc12)C(=O)N[C@H](Cc1ccccn1)C(=O)O	-0.85	2.47	0.97	-2.82%	2.44%
